Sm TGR block: blocks Schistosoma mansoni thioredoxin glutathione reductase | purified TGR, DTNB reduction, TNB absorbance 405 nm | Potency, µM (doses to about 114 µM), hits mostly inhibitors | actives 3% (n = 360,000); note: nearly all actives have a fitted effect of over 60% in size
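Kinetic colorimetric format: TGR-catalysed, NADPH-driven DTNB reduction monitored via TNB absorbance. Enzyme dispensed at 20 nM; compound exposure 15 min at room temperature before reaction start.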
Tb PYK inh: blocks Trypanosoma brucei pyruvate kinase. Q57TT1. TbPYK enzyme, Kinase-Glo Plus ATP luminescence, 45 min. Potency, µM (highest dose often 76.8 µM), actives largely listed as inhibitors. actives 0.12% (n = 410,000); note: nearly all actives have a fitted effect of over 50% in size
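Luminescent Kinase-Glo Plus end-point after 45 min room-temperature reaction of T. brucei pyruvate kinase started with 130 uM ADP (final). Buffer TEA 50 mM pH 7.2 with KCl, MgCl2, BSA, Tween-20; titration-based qHTS with fitted concentration-effect curves.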
LmPK inh: inhibitors of Leishmania mexicana pyruvate kinase; Potency, µM (series often up to 57.5 µM), actives largely listed as inhibitors; Q27686; actives 0.37% (n = 290,000); purified LmPK, Kinase-Glo ATP luminescence, 1 h
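Pyruvate kinase activity monitored as ATP production (luciferase luminescence). Conditions: 0.1 nM enzyme, 0.5 mM PEP, 0.1 mM ADP, 1 h, RT; normalized against uninhibited and no-enzyme wells.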
CHX counter: affects cycloheximide protein synthesis inhibition readout, counter-screen | cell reporter, cycloheximide protein synthesis inhibition counterscreen | max response, % | actives 12% (n = 300,000); in the data active = max response mostly above about 13%, no sharp cut-off; inactive = mostly below about 14%; note: read at 38.3 µM for the half of the compounds with a filed dose
Giardia FBPA inh: inhibitors of Giardia lamblia fructose-1,6-bisphosphate aldolase; A8B2U2; purified Giardia FBPA; Potency, µM (top dose mostly 59.6 µM), usual class: inhibitors; actives 0.71% (n = 290,000); note: nearly all actives have a fitted effect of over 55% in size
Target sequence (A8B2U2 whole entry, looked up): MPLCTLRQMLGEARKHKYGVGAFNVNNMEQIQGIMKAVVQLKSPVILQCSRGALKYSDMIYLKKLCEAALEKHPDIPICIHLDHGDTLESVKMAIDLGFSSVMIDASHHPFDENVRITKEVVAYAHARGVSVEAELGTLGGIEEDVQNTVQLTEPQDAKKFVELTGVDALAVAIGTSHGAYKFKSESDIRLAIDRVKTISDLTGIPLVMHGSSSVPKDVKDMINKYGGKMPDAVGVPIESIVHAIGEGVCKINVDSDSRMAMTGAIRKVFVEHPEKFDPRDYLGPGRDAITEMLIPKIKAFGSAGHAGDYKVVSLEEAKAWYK
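Giardia FBPA (40 nM reagent) was preincubated 10 min at RT with compound (up to 57.5 uM final), then substrate plus GAPDH/TPI/NAD/arsenate coupling system with diaphorase/resazurin was added; resorufin fluorescence (525/598 nm) was read after 20 min.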
Shiga toxin inh: Shiga toxin inhibition. actives 9.2% (n = 290,000). inhibition, % at 38.7 µM. AID 2315. Vero cells, Shiga toxin protein synthesis inhibition reporter; in the data active = inhibition mostly above about 28%, no sharp cut-off; inactive = mostly below about 43%
A number is an active result; i = inactive; ? = inconclusive; nt = no result shown; + = active, no number; [ ] = another dose, or the depositor's remark. The entries come from a sample that favours hits as a whole. Unless noted, calls come from the whole dose curve; as a rule, active = well fitted curve in the direction sought with a large enough effect; inconclusive = small, poorly fitted or top-dose-only effect, or another doubt; inactive = no such curve, though single readings can be large; an effect the other way counts as inactive or inconclusive.

SMILES	Sm TGR block	Tb PYK inh	LmPK inh	CHX counter	Giardia FBPA inh	Shiga toxin inh
N#C/C(=C\c1ccc(N2CCOCC2)c([N+](=O)[O-])c1)c1nc2ccccc2[nH]1	i	i	i	13	i	i
Cc1c(NC(=O)c2ccccc2)cccc1[N+](=O)[O-]	i	i	i	17.5	i	+
O=C(NNC(=O)c1ccccc1Cl)c1ccncc1	i	i	i	i	i	i
CCN1CCN(C(c2ccc(C)cc2)c2sc3nc(-c4ccco4)nn3c2O)CC1 (stereo not drawn)	i	i	nt	nt	nt	nt
CCn1c(SCC#N)nc2c(c1=O)C1(CCCC1)Cc1ccccc1-2	i	i	i	i	i	i
Cc1ccc(-c2nc(C#N)c(NCc3cccc4c3OCO4)o2)cc1	i	i	i	26.4	i	58.7
O=C(CCc1nc2ccccc2[nH]1)Nc1ccc2c(c1)OCO2	i	i	i	19.0	i	106.6
Cc1c(Cl)cccc1-n1c(-c2cccnc2)n[nH]c1=S	i	7.1µM	?	i	i	i
COc1cc(/C=N/NC(=O)c2ccc(CSc3nc4ccccc4[nH]3)cc2)cc(OC)c1OC	i	i	i	i	i	i
CC(C)[C@H](NC(N)=O)C(=O)Nc1ccc(OCc2ccccc2)cc1	i	i	i	i	i	i
Cc1ccc(NC(=O)C2Cc3ccccc3N2C(=O)c2ccccc2)cc1Cl (stereo not drawn)	i	i	nt	nt	nt	nt
Cc1nc(-c2ccc(C(=O)N3CCCC3)cc2)cs1	i	?	?	36.8	i	131.6
O=C(O)CCC(=O)/C=C/c1ccccc1	i	i	i	i	i	i
c1ccc(OCCSc2nnc3sc4ccccc4n23)cc1	i	i	i	i	18µM	45
COC(=O)c1ccc(NC(=O)CC2C(=O)N(c3ccccc3)C(=O)N2Cc2cccs2)cc1 (stereo not drawn)	i	i	nt	nt	nt	nt
Cc1ccc(OCCn2cccc2/C=C2/C(=O)NC(=O)N(Cc3ccco3)C2=O)cc1	14µM	i	i	22	i	37
Cc1ccc(CNC(=O)c2ccc(CSCc3ccccc3C)o2)cc1	i	i	nt	nt	nt	nt
O=C(N/N=C1/CCCc2ccccc21)C(c1ccccc1)c1ccccc1	i	i	i	i	i	61
O=C1NC(=O)N(c2ccc(Cl)cc2)C(=O)/C1=C\c1ccc(Sc2nc3ccccc3[nH]2)o1	8.9µM	?	i	i	i	i
COc1ccc(P2(=O)Nc3ccccc3N2)cc1	i	i	i	36	i	i
COc1cc(/C=N\NC(=O)CC#N)ccc1OC/C=C/c1ccccc1	i	i	i	i	i	i
COCC(C)NC(=O)c1cc2cccc([N+](=O)[O-])c2[nH]1 (stereo not drawn)	i	i	i	i	i	i
CCOc1cc(C2NN=C(c3ccccc3)S2)ccc1OCc1ccccc1Cl (stereo not drawn)	i	i	i	45	i	66
COc1ccc(-c2nc3ccc(NS(=O)(=O)c4ccc(C)cc4)cc3o2)cc1	i	i	nt	nt	nt	nt
COc1ccc(CN2CCc3c(c(=O)n4ncc(C(=O)N5CCN(c6ccccc6F)CC5)c4n3C)C2)cc1	i	i	nt	nt	nt	nt
SMILES	Sm TGR block	Tb PYK inh	LmPK inh	CHX counter	Giardia FBPA inh	Shiga toxin inh
CC(C)[C@H](/C=C/C[Si](C)(C)C)[C@H](C)C(O)/C=C/CCCOC(=O)C(C)(C)C (stereo partly drawn)	nt	nt	nt	i	i	i
CN1CCN(C(=O)C2=C[C@H](c3ccc(Br)cc3)C[C@H](OCCCCO)O2)CC1	22.4µM	i	i	i	i	i
C/C(=N\Nc1ccc(C(F)(F)F)cn1)c1ccc(S(=O)(=O)NCc2ccco2)cc1	i	i	i	72	i	121
O=C(N/N=C/C(Br)=C/c1ccccc1)c1n[nH]c2c1CCC2	i	i	i	41.5	i	145.4
O=[N+]([O-])c1c(NCCCO)cc(Sc2nc3ccccc3s2)c2nonc12	i	i	i	i	?	i
CC(=O)Nc1cccc(C(=O)OCCCOc2ccc(F)cc2)c1	i	i	i	32	i	58
CCOC(=O)CSC1=NC(=O)/C(=C\c2ccc(OC(C)=O)cc2)S1	8.9µM	i	?	28	i	120
CCOC(=O)N(C)C[C@H]1OCc2cnnn2CCCC(=O)N([C@@H](C)CO)C[C@H]1C	nt	i	nt	nt	nt	nt
C/C(CCc1oc2ccc(Cl)cc2c1-c1ccc(C)o1)=N\O	25µM	i	i	i	i	i
Cc1cccc(NC(=O)C(c2ccccc2)N2Cc3ccccc3C2=O)c1C (stereo not drawn)	i	i	nt	nt	nt	nt
COC(=O)c1cc2oc3ccccc3c2n1CC(=O)Nc1ccc(C)cc1Cl	i	i	nt	nt	nt	nt
COc1ccccc1N1CCN(/N=C/c2cc(OC)c(OC)c(OC)c2)CC1	i	i	i	i	i	i
CCC1=NN(C(=O)c2ccc(Br)cc2)C(O)(c2ccccc2)C1 (stereo not drawn)	i	i	i	i	i	i
COc1ccc2[nH]c(=O)c(CN(C(C)=O)c3cc(C)ccc3C)cc2c1	nt	i	nt	nt	nt	nt
CCN(CC)CCN(C(=O)CCS(=O)(=O)c1ccccc1)c1nc2cc(OC)c(OC)cc2s1	14µM	i	i	i	?	i
CC(=O)Nc1ccc(NC(=O)CN(c2ccc(F)cc2)S(=O)(=O)c2ccc3c(c2)OCCO3)cc1	i	i	i	i	i	i
O=C(COC(=O)COc1ccc(Cl)cc1Br)NC1CCCCCC1	i	i	nt	nt	nt	nt
COc1ccc(-c2nc3cnc(Oc4cccc(Cl)c4)nc3n(C[C@H]3CCCO3)c2=O)cc1	nt	nt	nt	nt	i	nt
CCOC(=O)c1ccc(NC(=O)c2cc(C)nc3ccccc23)cc1	i	i	i	i	i	nt
Fc1ccc(Cc2nnc(-c3cccs3)o2)cc1	i	i	i	33	i	43
CCCNC(=S)Nc1ccc(S(N)(=O)=O)cc1	i	i	i	i	i	i
N[C@@H](Cc1cc(Br)c(O)c(Br)c1)C(=O)O	25µM	nt	i	i	?	i
COC(=O)c1cnc(SCC(=O)c2ccccc2)n1C	i	i	?	43	i	100
Cc1ccc(C)c(CN2C(=O)C3(c4ccccc42)N(c2ccc(Cl)cc2)C(=O)CS3(=O)=O)c1 (stereo not drawn)	i	i	nt	nt	nt	nt
Cc1ccc(O)c(C2=NCCNC(C(F)(F)F)=C2)c1	i	i	i	i	i	i
CCOC(=O)Cn1cnc(-c2ccc([N+](=O)[O-])cc2)c1	i	i	i	43	i	75
CCSc1nnc(NC(=O)c2ccccn2)s1	i	i	?	45	?	60
Nc1nn(-c2ccccc2)nc1C(=O)OCc1ccccc1	i	i	i	27	i	48
